The values below come from PubChem BioAssay (NCI).

About 79,000 compounds went through this panel and 15% of them were active in at least one assay; those are over-represented in the sample as a whole. Values without a mark were called inactive. Active and inactive are the calls of the source. No stated cut-off is given here; in the data, active means growth inhibition above about 70%; inactive means the rest.

This assay in a line: NCI Yeast Anticancer Drug Screen. Data for the rad50EPP+ strain (AID 151).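 Further: 0% = growth of vehicle-treated control cultures.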 To be noted: S. cerevisiae rad50 mutant strain, active compounds read high. As for the experimental part: Growth inhibition of yeast strains with defined genetic alterations is measured as a screen for potential anti-cancer activity. Selected strains with alterations in DNA damage repair or cell cycle control were exposed to compounds and growth inhibition was measured relative to vehicle treated controls. The strain used in this assay is rad50EPP+

For `CCCCCCNCCCNc1c2cc(OC)ccc2nc2cccc([N+](=O)[O-])c12`, the growth inhibition was 2% (at 1.2 µM); 5% (at 3.7 µM); 20% (at 11.0 µM); 60% (at 33.0 µM); 92% (active) (at 100.0 µM).

On to `CCS(=O)(=O)Nc1ccc(Nc2c3ccccc3nc3ccccc23)c(OC)c1`, for which the growth inhibition (at 1.2 µM) was -1%; the growth inhibition (at 3.7 µM) is 17%; the growth inhibition (at 11.0 µM) was 48%; the growth inhibition (at 33.0 µM) was 77% (active); the growth inhibition (at 100.0 µM) was 84% (active).

For the compound `CC(=O)Oc1ccc2c(c1)Cc1cc(N3C(=O)C=CC3=O)ccc1-2`, the growth inhibition was 81% (active) (at 1.2 µM); 96% (active) (at 3.7 µM); 98% (active) (at 11.0 µM); 97% (active) (at 33.0 µM); 92% (active) (at 100.0 µM).

In the case of `O=S(=O)(NC1CCCC(c2ccccc2)C1)c1ccccc1` (stereo not given), the growth inhibition (at 1.2 µM) is -1%; the growth inhibition (at 3.7 µM) was 1%; the growth inhibition (at 11.0 µM) is -1%; the growth inhibition (at 33.0 µM) was 3%; the growth inhibition (at 100.0 µM) is 20%.

Regarding `COc1ccc2nc(CCc3ccccc3)ccc2c1`, the growth inhibition runs as follows: (at 1.2 µM) -7%; (at 3.7 µM) -9%; (at 11.0 µM) 11%; (at 33.0 µM) 26%; (at 100.0 µM) 34%.

Consider `CN(C)N=Nc1ccc(N(C)C)cc1`, for which the growth inhibition was 4% (at 1.2 µM); 8% (at 3.7 µM); 31% (at 11.0 µM); 53% (at 33.0 µM); 55% (at 100.0 µM).

With `COc1ccccc1NC(=O)c1ccc(Cl)cc1`, the growth inhibition runs as follows: (at 1.2 µM) 7%; (at 3.7 µM) 9%; (at 11.0 µM) 22%; (at 33.0 µM) 40%; (at 100.0 µM) 40%.

For the compound `CC/C(=C(\c1ccccc1)c1ccc(OCC[N+](C)(C)C)cc1)c1ccccc1`, the growth inhibition is, setting by setting: (at 1.2 µM) 3%; (at 3.7 µM) 18%; (at 11.0 µM) 94% (active); (at 33.0 µM) 98% (active); (at 100.0 µM) 99% (active).
